Potency and outcome data for 31 compounds are collected here from PubChem BioAssay (NCATS).

Experiment [1] in a line: Primary qHTS for inhibitors of La Crosse Virus (LACV) - induced cell death in SH-SY5Y cells (AID 1508616). Further: potency means the concentration at half of the fitted maximal effect. Put shortly: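 Protection against LACV-induced cell death is scored in SH-SY5Y cells exposed to compounds and virus (0.01 MOI) for 6 days. Data normalized to virus-infected DMSO wells and virus-free DMSO wells.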
(In general: Quantitative high-throughput screening tests each substance at several concentrations.)

Experiment [2] has as its target Calcium and integrin-binding protein 1 (Homo sapiens) (UniProt Q99828). The experiment in a line: Validation qHTS for Identification of Calcium Integrin Binding protein 1 (CIB1) Competitor (AID 1508618). The essentials:
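CIB1-GST (1 uM final) incubated 15 min at room temperature with compounds (up to 114 uM), then FITC-labelled alphaIIb peptide (100 nM) added. FP read (Ex 480/Em 540) after 15 min, pH 7.4 buffer containing 5 mM CaCl2.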

The nature of experiment [3]: Primary qHTS for small molecule stabilizers of the endoplasmic reticulum resident proteome: Secreted ER Calcium Modulated Protein (SERCaMP) assay (AID 1508630). Put shortly:
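GLuc-SERCaMP-expressing SH-SY5Y cells, pretreated 16 h with compound, are challenged with thapsigargin to empty ER calcium stores; after 4 h, coelenterazine is added directly to the medium and luminescence is imaged.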

The target in the next experiment is Papain (Carica papaya) (UniProt P00784). The experiment in a line: Primary qHTS assay for inhibitors of the protease papain (AID 1645873).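 Further: papain turnover of Z-FR-AMC read as the AMC fluorescence gain over 10 min; series mostly up to about 50 µM.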
Sequence of Papain (Carica papaya) (P00784 whole entry, looked up): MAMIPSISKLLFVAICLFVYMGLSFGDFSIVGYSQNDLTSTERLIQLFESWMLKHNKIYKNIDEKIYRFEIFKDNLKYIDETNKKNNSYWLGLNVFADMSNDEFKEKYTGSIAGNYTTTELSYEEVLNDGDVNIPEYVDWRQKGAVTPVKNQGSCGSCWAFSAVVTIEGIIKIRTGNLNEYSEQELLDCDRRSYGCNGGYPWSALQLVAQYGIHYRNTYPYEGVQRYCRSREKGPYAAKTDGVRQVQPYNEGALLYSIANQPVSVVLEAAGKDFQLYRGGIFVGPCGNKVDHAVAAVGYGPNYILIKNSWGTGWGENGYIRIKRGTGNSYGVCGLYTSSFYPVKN
A short description of experiment [4]: Counterscreen qHTS for small molecule stabilizers of the endoplasmic reticulum resident proteome: GLuc-NoTag assay (AID 1508627).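 Further: SH-SY5Y cells given compound then 100 nM thapsigargin to empty ER calcium; series mostly up to about 76 µM.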 The essentials:
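SH-SY5Y cells stably expressing constitutively secreted GLuc without SERCaMP tag, exposed to compound for 19 hr, then to 100 nM thapsigargin for 4 hr at 37C. Medium luciferase was read by coelenterazine luminescence without lysis.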
Background: A counterscreen serves to expose hits that act by an unwanted route or on another target.

Experiment [5] can be described thus: Confirmatory qHTS for small molecule stabilizers of the endoplasmic reticulum resident proteome: Secreted ER Calcium Modulated Protein (SERCaMP) assay (AID 1508628). Further: potency means the concentration at half of the fitted maximal effect; nearly all actives have a fitted effect of over 40% in size. The essentials:
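SH-SY5Y cells stably expressing GLuc-SERCaMP, treated 16 h with compound (primary 1.53, 7.67, 38.3 uM; confirmation 11 concentrations, up to 76.6 uM), then 100 nM thapsigargin for 4 h. Secreted Gaussia luciferase in medium read by coelenterazine luminescence.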

Experiment [6] concerns the target N-terminal Xaa-Pro-Lys N-methyltransferase 1 (Homo sapiens) (UniProt Q9BV86). The experiment in a line: Confirmatory qHTS for Inhibitors of N-terminal methyltransferase 1 (NTMT1): MTaseGlo Assay (AID 1645874). Further: nearly all actives have a fitted effect of over 65% in size. Further: potency means the concentration at half of the fitted maximal effect. The essentials: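 qHTS format: NTMT1 125 nM, SAM 100 uM, peptide SPKRIA 1 uM final; 15 min compound preincubation, 30 min reaction at room temperature. MTase-Glo luminescence.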

Records with an inconclusive call do not appear. Calls of active or inactive are those of the source. The call rests on the fitted dose curve; in most records, active means well fitted curve in the direction sought with a large enough effect; inconclusive means small, poorly fitted or top-dose-only effect, or another doubt; inactive means no such curve, though single readings can be large; an effect the other way counts as inactive or inconclusive.

Sequence of Calcium and integrin-binding protein 1 (Homo sapiens) (Q99828 whole entry, looked up): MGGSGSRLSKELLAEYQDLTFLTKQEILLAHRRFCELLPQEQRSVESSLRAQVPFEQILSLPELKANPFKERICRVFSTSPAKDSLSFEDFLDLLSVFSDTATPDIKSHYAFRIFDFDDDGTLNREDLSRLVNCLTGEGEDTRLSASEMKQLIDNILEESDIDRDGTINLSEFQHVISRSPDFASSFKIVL
Sequence of N-terminal Xaa-Pro-Lys N-methyltransferase 1 (Homo sapiens) (Q9BV86 whole entry, looked up): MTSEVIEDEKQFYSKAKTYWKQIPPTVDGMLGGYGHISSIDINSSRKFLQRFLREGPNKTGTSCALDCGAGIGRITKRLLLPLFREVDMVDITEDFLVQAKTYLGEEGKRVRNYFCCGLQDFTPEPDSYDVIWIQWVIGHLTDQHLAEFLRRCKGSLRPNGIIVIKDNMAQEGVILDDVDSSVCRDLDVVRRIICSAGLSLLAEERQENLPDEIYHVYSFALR

Consider `CCCN(CCC)C1CCc2cccc(O)c2C1` (stereo unspecified), for which the Potency entry (in experiment [1]; in experiment [2]; with Papain (Carica papaya)) was “inactive” each time. Further, the result in experiment [3] was inactive.

As to `CN1CCc2cccc(Cl)c2CC1`, the Potency entry (in experiment [1]; in experiment [2]; with Papain (Carica papaya)) was “inactive” in each case.

Consider `CC(=O)NBr`, for which the Potency result (in experiment [1]; in experiment [2]; with Papain (Carica papaya)) was “inactive” throughout. Also, the result in experiment [3] was inactive.

`CC(N)Cc1c[nH]c2ccc(O)cc12` (stereo unspecified): the Potency result (in experiment [1]; in experiment [2]; in the experiment with Papain (Carica papaya)) was “inactive” each time.

For the compound `C[C@H](N)Cc1cccc(C(F)(F)F)c1`, the Potency result (in experiment [1]; in experiment [2]; in the experiment with Papain (Carica papaya)) was “inactive” throughout. Further, the outcome in experiment [3] was inactive.

For the compound `C[N+]1(C)C2CCC1CC(OC(=O)c1c[nH]c3ccccc13)C2` (stereo unspecified), the Potency entry (in experiment [1]; in experiment [2]; with Papain (Carica papaya)) was “inactive” throughout.

`CC(C)[C@@]1(NC(=O)[C@@H]2C[C@@H]3c4cccc5[nH]cc(c45)C[C@H]3N(C)C2)O[C@@]2(O)[C@@H]3CCCN3C(=O)[C@H](Cc3ccccc3)N2C1=O`: in experiment [1], the Potency entry was “inactive”. For the same compound, the result in experiment [4] was inactive. In experiment [5], the Potency was 25.1 µM (active).

Take `CCCN(CCC)C1Cc2cc(OC)c(OC)cc2C1`: the Potency entry (in experiment [1]; in experiment [2]; in the experiment with Papain (Carica papaya)) was “inactive” throughout. Besides, in experiment [3], the outcome was inactive.

Regarding `CN(C(=O)Cc1ccc(Cl)c(Cl)c1)C(CN1CCCC1)c1cccc(OCC(=O)O)c1` (stereo unspecified), the Potency entry (in experiment [1]; in experiment [2]; with Papain (Carica papaya)) was “inactive” each time. Besides, in experiment [3], the outcome was inactive.

As to `NC(=O)COc1c(F)cc(SCCNS(=O)(=O)c2ccccc2)cc1F`, the Potency entry (in experiment [1]; in experiment [2]; with Papain (Carica papaya)) was “inactive” throughout.

Consider `NCCc1ccc(S(=O)(=O)F)cc1`, for which the Potency entry (in experiment [1]; in experiment [2]; in the experiment with Papain (Carica papaya)) was “inactive” throughout.

As for `NNC(=O)c1ccc(O)cc1`, the Potency result (in experiment [1]; in experiment [2]; in the experiment with Papain (Carica papaya)) was “inactive” throughout. Moreover, the result in experiment [3] was inactive.

Regarding `CCCN(CCC)[C@H]1CCc2c(F)ccc(O)c2C1`, the Potency result (in experiment [1]; in experiment [2]; in the experiment with Papain (Carica papaya)) was “inactive” in each case. Besides, the outcome in experiment [3] was inactive.

For `c1ccc2cc(CC3=NCCN3)ccc2c1`, the Potency entry (in experiment [1]; in experiment [2]; with Papain (Carica papaya)) was “inactive” each time.

Consider `O=S1(=O)N(CCN2CC=C(c3c[nH]c4cc(F)ccc34)CC2)c2cccc3c2N1CCC3`, for which the Potency entry (in experiment [1]; in experiment [2]; in the experiment with Papain (Carica papaya)) was “inactive” throughout. The outcome in experiment [3] was inactive.

As to `N#CCCN`, the Potency entry (in experiment [1]; in experiment [2]; with Papain (Carica papaya)) was “inactive” in each case.

As for `Clc1cc(I)cc(Cl)c1NC1=NCCN1`, the Potency entry (in experiment [1]; in experiment [2]; with Papain (Carica papaya)) was “inactive” throughout. Further, the outcome in experiment [3] was inactive.

With `CC12NC(Cc3ccccc31)c1ccccc12` (stereo unspecified), the Potency result (in experiment [1]; in experiment [2]; in the experiment with Papain (Carica papaya)) was “inactive” throughout. Moreover, the result in experiment [3] was inactive.

`CCCN1CCc2cc(O)cc3c2[C@H]1Cc1ccc(O)c(O)c1-3`: in experiment [1], the Potency is 2 µM (active). Also, the Potency entry (in experiment [2]; with Papain (Carica papaya)) was “inactive” each time. In experiment [3], the outcome was inactive.

As for `C=CCN1CC[C@]23c4c5ccc(O)c4O[C@H]2/C(=N/NC(=O)c2ccccc2)CC[C@@]3(O)[C@H]1C5`, in experiment [1], the Potency entry was “inactive”. For the same compound, in experiment [3], the result was inactive.

`C[N+]1(C)CCOC(O)(c2ccc(-c3ccc(C4(O)C[N+](C)(C)CCO4)cc3)cc2)C1` (stereo unspecified): the Potency entry (in experiment [1]; in experiment [2]; with Papain (Carica papaya)) was “inactive” in each case. For the same compound, in experiment [3], the outcome was inactive.

In the case of `C=CCN1C[C@@H](C)N([C@H](c2ccc(C(=O)N(CC)CC)cc2)c2cccc(OC)c2)C[C@@H]1C`, the Potency entry (in experiment [1]; in experiment [2]; with Papain (Carica papaya)) was “inactive” in each case.

Regarding `NNC(N)=O`, the Potency result (in experiment [1]; in experiment [2]; in the experiment with Papain (Carica papaya)) was “inactive” throughout.

For `CCCC[N+]1(C)C2CC(OC(=O)[C@H](CO)c3ccccc3)CC1C1OC12` (stereo partly specified), the Potency result (in experiment [1]; in experiment [2]; in the experiment with Papain (Carica papaya)) was “inactive” throughout.

For `NC(N)=Nc1ccc2[nH]c3c(c2c1)C[C@@]1(O)[C@H]2Cc4ccc(O)c5c4[C@@]1(CCN2CC1CC1)[C@H]3O5`, the Potency entry (in experiment [1]; in experiment [2]; with Papain (Carica papaya); in experiment [6]) was “inactive” in each case. In addition, the outcome in experiment [3] was inactive.

On to `CC(C)(O)[C@@H]1C2OC(=O)[C@@H]1[C@]1(O)C[C@H]3O[C@]34C(=O)O[C@H]2[C@]14C` (tested in a mixture with another compound), for which the Potency result (in experiment [1]; in experiment [2]; with Papain (Carica papaya)) was “inactive” each time. Besides, the outcome in experiment [3] was inactive.

Take `N[C@@]1(C(=O)O)CC[C@@H](C(=O)O)C1`: the Potency entry (in experiment [1]; in experiment [2]; in the experiment with Papain (Carica papaya)) was “inactive” each time. Besides, in experiment [3], the outcome was inactive.

As for `N[C@@H](Cn1oc(=O)[nH]c1=O)C(=O)O`, the Potency entry (in experiment [1]; in experiment [2]; with Papain (Carica papaya)) was “inactive” each time. Moreover, the outcome in experiment [3] was inactive.

In the case of `CN1CCc2cc(O)cc3c2[C@H]1Cc1ccc(O)c(O)c1-3`, the Potency in experiment [1] is 3.98 µM (active). In addition, the Potency entry (in experiment [2]; with Papain (Carica papaya)) was “inactive” each time.

Turning to `C#CCN[C@H](C)Cc1ccccc1`, the Potency result (in experiment [1]; in experiment [2]; in the experiment with Papain (Carica papaya)) was “inactive” in each case.

Regarding `CC(C)(C)c1cc(C=C(C#N)C#N)cc(C(C)(C)C)c1O`, the Potency result (in experiment [1]; in experiment [2]; in the experiment with Papain (Carica papaya)) was “inactive” in each case. In addition, the outcome in experiment [3] was inactive. Also, the Potency in experiment [6] was 38.8 µM (active).
